Experimental data published in PubChem BioAssay.

Assay: changes in parasitized red cell lysis, either direction – P. falciparum Indochina, OD700, 3 h, PSAC antagonist project, primary screen (AID 1156)
Details: P. falciparum-infected erythrocytes, osmotic lysis, higher = more signal, called active from +8 up or from −8 down

z-score, inactive:
C[N+](C)(C)CCCC[C@@H]1NC(=O)[C@@H]2C[C@H](C(=O)O)[C@H](c3cccc(OCCO)c3)N2C1=O -1.84, COCCOC(=O)N1C(=O)[C@@]2(c3cc(C#CCC(C(=O)OC)C(=O)OC)ccc31)[C@H](c1ccc(OCCO)cc1)N1[C@H](c3ccccc3)[C@H](c3ccccc3)OC(=O)[C@H]1[C@@H]2C(N)=O 0.478, Cc1cc(C)c(C(O)C2C=CC3C(=O)N(c4ccccc4)C(=O)C3N2Nc2ccc([N+](=O)[O-])cc2)c(C)c1 (centres undefined) 0.252, O=C(CS)NCCCCCNC(=O)[C@@H]1C[C@@H]2C(=O)N3CCC[C@H]3C(=O)N2[C@@H]1c1ccc(O)cc1 -2.66, C[C@@H]1ON(c2ccccc2)[C@H](c2ccccc2)[C@H]1C(=O)N1C(=O)OC[C@H]1Cc1ccccc1 -0.13, [N-]=[N+]=Nc1ccccc1[C@@H]1OC(c2ccc(OCCCO)cc2)=N[C@]1(CCS(=O)(=O)c1ccccc1)C(=O)NCc1ccccc1 1.29, COc1ccc([Si](C)(C)[C@@H]2[C@@H](CC(=O)N(CCO)Cc3ccccc3)O[C@]3(C(=O)N(Cc4ccc(N5CCOC5=O)cc4)c4ccccc43)[C@H]2C)cc1 -0.248, COc1ccccc1CN1C(=O)c2ccccc2[C@@H](C(=O)NCC(C)C)[C@@H]1c1ccc(CO)cc1 1.23, COC(=O)[C@@]1(Cc2ccc(F)cc2)[C@@H]2[C@@H](CC(=O)[C@H]2CC(=O)C(=O)N2CCCC2)CN1C(=O)c1ccccc1 0.747, CC1CC/C=C\[C@H]2OC34C=CCN(c5ccc(Cl)cc5)C(=O)[C@H]3N(C(CO)C(C)C)C(=O)[C@]4(C)C2C(=O)O1 (some centres undefined) 0.647, C=CCC(OC(C)=O)[C@@H]1[C@@H](N(Cc2cccc3ccccc23)C(=O)Cc2ccc(F)cc2)c2cc(OCCCO)ccc2N1C(=O)Cc1ccc(OC)cc1 (some centres undefined) -0.0628, COC(=O)[C@]1(Cc2ccccc2CN=[N+]=[N-])N=C(c2ccc(OCCCO)cc2)O[C@@H]1c1ccccc1 -0.232, CCCc1cc2c(n1Cc1ccc(OC)cc1)C(C)C1CN(C(=O)c3ccccc3)C(C)(C(=O)OC)C21 (centres undefined) 1.27, CN(C)C(=O)[C@@]1(CCC(=O)OC(C)(C)C)N=C(c2ccc(OCCCO)cc2)O[C@H]1c1ccccc1N=[N+]=[N-] 1.78, CCN(CC)c1ccc(N2CC=CC34O[C@@H]5/C=C\CCCOC(=O)C5[C@H]3C(=O)N(CCCCCO)[C@@H]4C2=O)cc1 (some centres undefined) -0.656, COC(=O)[C@@]1(Cc2ccc(F)cc2)[C@H]2c3cc(C(=O)N(C)C)n(CCSCCO)c3C[C@H]2CN1C(=O)c1ccccc1 -0.662, C=CCNC(=O)[C@@H]1[C@H]2C(=O)O[C@H](c3ccccc3)[C@H](c3ccccc3)N2[C@H](c2ccc(O)cc2)[C@@]12C(=O)Nc1ccc(C#CCCO)cc12 -0.534, COC(=O)C(CC#Cc1ccc2c(c1)[C@]1(C(=O)N2)[C@H](c2ccccc2OCCO)N2[C@H](c3ccccc3)[C@H](c3ccccc3)OC(=O)[C@H]2[C@@H]1C(=O)Nc1nc2ccccc2s1)C(=O)OC 0.103, COC(=O)[C@@]1(Cc2ccc(OC)cc2)[C@H]2c3cc(C(=O)N4CCCC4)n(CCc4ccc(O)c(OC)c4)c3C[C@H]2CN1C(=O)c1ccccc1 0.394, CCOC(=O)C[C@H]1[C@H](OC(=O)c2ccccc2-c2ccccc2)[C@@H](NC(=O)c2ccccc2)c2cc(OCCCO)ccc2N1C(=O)Cc1ccc(OC)cc1 -0.338, C=C(/C(=C/C[C@@H](OC(=O)c1ccncc1)c1ccccc1OCCO)c1cnc2ccccc2c1)C(C)C -1.59, COCCOC(=O)N1C(=O)[C@@]2(c3cc(C#CCC(C(=O)OC)C(=O)OC)ccc31)[C@H](C(=O)N1CCCCCCC1)[C@H]1C(=O)O[C@H](c3ccccc3)[C@H](c3ccccc3)N1[C@@H]2c1ccc(O)cc1 0.678, NC(=O)NCC#Cc1ccc2c(c1)[C@]1(C(=O)N2)[C@H](c2ccc(OCCO)cc2)N2[C@H](c3ccccc3)[C@H](c3ccccc3)OC(=O)[C@H]2[C@@H]1C(=O)N1CCCCCCC1 0.323, C=C(CCCC)/C(=C/C[C@H](OC(=O)c1ccncc1)c1ccc(CO)o1)c1cc(C(=O)OC)ccc1OC 2.04
